In the supplement of paper PMC10849652:
The full data set covers some 7,900 targets. This sample favours those with a hit. About 0.6% of all pairs of compound and target were hits. Unmarked numbers belong to inactive results.

Legend:
Assay in all cases: log2 fold change, soluble protein after heating vs DMSO (PISA); higher = thermal stabilisation; K562 cells, 10 uM, 30 min; active = over 0.2 and 3.5 SD of the protein, either way, in both replicates (recomputed)
[1] = compound: CC[C@@H]1C(=O)N(C)c2cnc(Nc3ccc(C(=O)NC4CCN(C)CC4)cc3OC)nc2N1C1CCCC1
Method in brief: (§1)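 K562 cells (2×10^6 cells/mL) were treated with 10 μM compound for 30 min, and aliquots were heated for 3 min over 48°C-58°C. Pooled aliquots were extracted in PBS with 0.5% NP-40 at 4°C, and the supernatant after 21,000xg for 90 min was measured by TMTpro 16plex LC-MS/MS with channel sums equalised. Reported thermal stability, relative to control samples and from duplicates, is a log2 fold change.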

volasertib = compound: CC[C@@H]1C(=O)N(C)c2cnc(Nc3ccc(C(=O)N[C@H]4CC[C@H](N5CCN(CC6CC6)CC5)CC4)cc3OC)nc2N1C(C)C [volasertib]
Method in brief: as §1

[2] = compound: CC[C@H](C)N1C=C(C2=C(C=C(C=C21)C3=CN=C(C=C3)N4CCNCC4)C(=O)NCC5=C(C=C(NC5=O)C)C)C
Method in brief: as §1

epoxomicin = compound: CC[C@H](C)[C@@H](C(=O)N[C@@H]([C@@H](C)O)C(=O)N[C@@H](CC(C)C)C(=O)[C@]1(CO1)C)NC(=O)[C@H]([C@@H](C)CC)N(C)C(=O)C [epoxomicin]
Method in brief: as §1

[3] = compound: CCn1c(C(=O)N(C2CC2)C2CC2)cc2c3c(ncn3C)c(Nc3cc(C)n(C)n3)nc21
Method in brief: as §1

[4] = compound: CCn1cc(-c2ccnc3[nH]c(-c4cccc(CN(C)C)c4)cc23)c(-c2ccc(NC(=O)N(C)C)cc2)n1
Method in brief: as §1

[5] = compound: CN(C)CC(=O)Nc1ccc2[nH]c(=O)c3ccccc3c2c1
Method in brief: as §1

rosiglitazone = compound: CN(CCOC1=CC=C(C=C1)C[C@H]2C(=O)NC(=O)S2)C3=CC=CC=N3 (racemic) [rosiglitazone]
Method in brief: as §1

[6] = compound: CN1C2=C(C3=C1C(=O)N(N=C3)CC4=CC(=CC=C4)N)SC(=C2)S(=O)C
Method in brief: as §1

[7] = compound: CN1CCC(CNc2ccc3ncc(-c4cccc(OC(F)(F)F)c4)n3n2)CC1
Method in brief: as §1

saracatinib = compound: CN1CCN(CCOc2cc(OC3CCOCC3)c3c(Nc4c(Cl)ccc5c4OCO5)ncnc3c2)CC1 [saracatinib]
Method in brief: as §1

sotrastaurin = compound: CN1CCN(c2nc(C3=C(c4c[nH]c5ccccc45)C(=O)NC3=O)c3ccccc3n2)CC1 [sotrastaurin]
Method in brief: as §1

alvocidib = compound: CN1CC[C@H](c2c(O)cc(O)c3c(=O)cc(-c4ccccc4Cl)oc23)[C@H](O)C1 [alvocidib]
Method in brief: as §1

Tubastatin A = compound: CN1CCc2c(c3ccccc3n2Cc2ccc(C(=O)NO)cc2)C1 [Tubastatin A]
Method in brief: as §1

[8] = compound: CNC(=O)C1=CC=CC=C1NC2=NC(=NC=C2Cl)NC3=C(C=C(C=C3)N4CCOCC4)OC
Method in brief: as §1

defactinib = compound: CNC(=O)c1ccc(Nc2ncc(C(F)(F)F)c(NCc3nccnc3N(C)S(C)(=O)=O)n2)cc1 [defactinib]
Method in brief: as §1

rucaparib = compound: CNCc1ccc(-c2[nH]c3cc(F)cc4c3c2CCNC4=O)cc1 [rucaparib]
Method in brief: as §1

[9] = compound: CNc1nc(-c2ccc3c(N)n[nH]c3c2)cc(N2C[C@@H](C(=O)NC3CCCCC3)CC[C@H]2C)n1
Method in brief: as §1

encorafenib = compound: COC(=O)N[C@@H](C)CNc1nccc(-c2cn(C(C)C)nc2-c2cc(Cl)cc(NS(C)(=O)=O)c2F)n1 [encorafenib]
Method in brief: as §1

[10] = compound: COC(=O)[C@H](CCSC)NC(=O)C1=C(C=C(C=C1)NC[C@H](CS)N)C2=CC=CC=C2
Method in brief: as §1

Sequence of UniProt Q8NC54 (Q8NC54 whole entry, looked up): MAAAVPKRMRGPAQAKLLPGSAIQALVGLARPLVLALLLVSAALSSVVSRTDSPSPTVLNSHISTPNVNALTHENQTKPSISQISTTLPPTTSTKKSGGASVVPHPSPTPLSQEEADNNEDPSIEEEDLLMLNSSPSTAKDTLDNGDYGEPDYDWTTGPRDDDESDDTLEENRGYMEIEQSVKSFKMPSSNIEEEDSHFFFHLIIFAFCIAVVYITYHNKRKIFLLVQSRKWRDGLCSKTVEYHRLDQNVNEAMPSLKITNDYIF
Sequence of UniProt P45984 (P45984 whole entry, looked up): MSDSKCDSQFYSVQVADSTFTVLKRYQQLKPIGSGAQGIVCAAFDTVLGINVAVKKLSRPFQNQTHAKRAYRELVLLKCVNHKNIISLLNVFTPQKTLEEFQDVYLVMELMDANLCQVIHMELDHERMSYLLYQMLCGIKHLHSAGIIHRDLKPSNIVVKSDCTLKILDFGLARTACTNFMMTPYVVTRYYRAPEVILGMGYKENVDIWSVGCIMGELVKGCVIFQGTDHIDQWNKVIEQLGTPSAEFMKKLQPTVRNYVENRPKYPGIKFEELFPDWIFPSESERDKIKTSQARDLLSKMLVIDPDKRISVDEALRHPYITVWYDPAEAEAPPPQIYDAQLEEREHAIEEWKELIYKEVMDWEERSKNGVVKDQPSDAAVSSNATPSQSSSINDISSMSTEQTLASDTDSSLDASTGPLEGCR
Sequence of UniProt O43766 (O43766 whole entry, looked up): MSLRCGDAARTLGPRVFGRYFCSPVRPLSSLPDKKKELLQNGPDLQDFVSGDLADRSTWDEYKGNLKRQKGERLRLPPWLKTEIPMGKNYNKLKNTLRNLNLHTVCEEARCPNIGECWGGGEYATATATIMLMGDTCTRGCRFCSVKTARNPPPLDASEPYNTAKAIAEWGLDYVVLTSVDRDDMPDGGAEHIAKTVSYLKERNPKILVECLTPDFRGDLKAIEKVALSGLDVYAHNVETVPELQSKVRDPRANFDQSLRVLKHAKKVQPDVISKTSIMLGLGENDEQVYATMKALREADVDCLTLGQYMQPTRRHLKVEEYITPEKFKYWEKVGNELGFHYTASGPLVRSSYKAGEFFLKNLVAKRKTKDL
Sequence of UniProt Q9UBF1 (Q9UBF1 whole entry, looked up): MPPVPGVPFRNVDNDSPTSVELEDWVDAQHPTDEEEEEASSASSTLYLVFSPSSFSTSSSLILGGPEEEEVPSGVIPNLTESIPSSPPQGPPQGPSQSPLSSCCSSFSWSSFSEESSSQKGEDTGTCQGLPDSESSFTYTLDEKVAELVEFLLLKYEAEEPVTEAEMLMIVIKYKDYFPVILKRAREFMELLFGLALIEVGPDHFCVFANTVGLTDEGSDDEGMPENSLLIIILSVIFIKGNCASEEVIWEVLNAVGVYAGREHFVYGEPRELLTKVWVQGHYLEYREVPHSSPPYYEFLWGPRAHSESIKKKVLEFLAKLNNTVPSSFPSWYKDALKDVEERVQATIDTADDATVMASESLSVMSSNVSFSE
Sequence of UniProt Q6P1A2 (Q6P1A2 whole entry, looked up): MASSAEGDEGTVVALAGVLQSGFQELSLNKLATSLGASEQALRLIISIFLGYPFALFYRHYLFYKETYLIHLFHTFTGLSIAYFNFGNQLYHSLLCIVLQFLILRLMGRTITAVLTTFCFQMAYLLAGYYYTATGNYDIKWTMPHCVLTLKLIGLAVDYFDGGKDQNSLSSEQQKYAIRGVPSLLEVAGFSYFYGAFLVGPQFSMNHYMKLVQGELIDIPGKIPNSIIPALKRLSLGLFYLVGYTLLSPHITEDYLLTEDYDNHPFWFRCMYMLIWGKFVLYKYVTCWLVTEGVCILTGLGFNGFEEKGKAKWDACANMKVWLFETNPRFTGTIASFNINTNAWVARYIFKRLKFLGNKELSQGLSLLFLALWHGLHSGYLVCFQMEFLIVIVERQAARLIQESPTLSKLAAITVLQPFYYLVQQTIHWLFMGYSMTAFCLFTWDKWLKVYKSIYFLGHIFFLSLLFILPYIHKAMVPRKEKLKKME
Sequence of UniProt Q96AQ8 (Q96AQ8 whole entry, looked up): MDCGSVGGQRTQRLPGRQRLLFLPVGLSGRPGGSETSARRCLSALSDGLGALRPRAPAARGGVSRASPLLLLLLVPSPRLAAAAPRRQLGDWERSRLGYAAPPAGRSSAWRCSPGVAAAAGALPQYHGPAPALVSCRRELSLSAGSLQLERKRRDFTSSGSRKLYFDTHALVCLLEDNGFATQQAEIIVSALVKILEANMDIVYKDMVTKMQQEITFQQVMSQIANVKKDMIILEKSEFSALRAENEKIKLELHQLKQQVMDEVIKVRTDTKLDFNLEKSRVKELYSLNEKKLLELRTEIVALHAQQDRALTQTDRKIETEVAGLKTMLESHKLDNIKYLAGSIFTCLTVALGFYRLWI
Sequence of UniProt Q6N075 (Q6N075 whole entry, looked up): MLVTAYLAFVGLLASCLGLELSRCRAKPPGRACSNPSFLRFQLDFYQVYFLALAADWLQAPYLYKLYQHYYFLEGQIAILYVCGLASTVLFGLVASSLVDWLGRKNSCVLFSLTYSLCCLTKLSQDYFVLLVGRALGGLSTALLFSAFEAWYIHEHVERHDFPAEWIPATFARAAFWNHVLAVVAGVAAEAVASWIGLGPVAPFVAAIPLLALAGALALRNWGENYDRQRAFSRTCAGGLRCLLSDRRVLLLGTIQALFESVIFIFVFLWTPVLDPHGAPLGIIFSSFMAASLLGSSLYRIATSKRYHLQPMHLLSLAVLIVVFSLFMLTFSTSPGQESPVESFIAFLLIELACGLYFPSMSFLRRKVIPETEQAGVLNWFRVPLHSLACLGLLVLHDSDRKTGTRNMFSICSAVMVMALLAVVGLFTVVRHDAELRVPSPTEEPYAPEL
Sequence of UniProt Q8NC56 (Q8NC56 whole entry, looked up): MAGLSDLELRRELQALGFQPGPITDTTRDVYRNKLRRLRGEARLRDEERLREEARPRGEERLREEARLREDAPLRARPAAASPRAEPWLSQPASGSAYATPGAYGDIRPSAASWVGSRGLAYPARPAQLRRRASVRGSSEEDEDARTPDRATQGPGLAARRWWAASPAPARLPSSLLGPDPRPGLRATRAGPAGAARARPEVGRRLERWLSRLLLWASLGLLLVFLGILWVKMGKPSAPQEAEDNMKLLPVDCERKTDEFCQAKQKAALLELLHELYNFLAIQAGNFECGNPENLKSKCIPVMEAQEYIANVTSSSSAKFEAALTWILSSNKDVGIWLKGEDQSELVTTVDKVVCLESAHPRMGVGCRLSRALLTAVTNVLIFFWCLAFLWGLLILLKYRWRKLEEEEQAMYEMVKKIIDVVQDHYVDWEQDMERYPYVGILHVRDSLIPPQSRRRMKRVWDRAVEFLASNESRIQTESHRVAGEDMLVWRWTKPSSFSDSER

| Target | log2 fold change [1] | log2 fold change (volasertib) | log2 fold change [2] | log2 fold change (epoxomicin) | log2 fold change [3] | log2 fold change [4] | log2 fold change [5] | log2 fold change (rosiglitazone) | log2 fold change [6] | log2 fold change [7] | log2 fold change (saracatinib) | log2 fold change (sotrastaurin) | log2 fold change (alvocidib) | log2 fold change (Tubastatin A) | log2 fold change [8] | log2 fold change (defactinib) | log2 fold change (rucaparib) | log2 fold change [9] | log2 fold change (encorafenib) | log2 fold change [10] |
| --- | --- | --- | --- | --- | --- | --- | --- | --- | --- | --- | --- | --- | --- | --- | --- | --- | --- | --- | --- | --- |
| LEMD2 (UniProt Q8NC56) | -0.212 | -0.422 (active) | 0.034 | -0.002 | -0.02 | 0.028 | 0.091 | 0.023 | -0.006 | -0.338 (active) | -0.048 | 0.004 | 0.061 | 0.014 | -0.058 | -0.126 | 0.11 | 0.041 | 0.023 | 0.013 |
| MCUR1 (UniProt Q96AQ8) | 0.022 | 0.137 | 0.006 | 0.009 | -0.027 | -0.041 | -0.038 | 0.025 | -0.042 | -0.115 | -0.002 | 0.053 | -0.035 | 0.014 | 0.014 | -0.047 | -0.038 | 0.014 | -0.009 | -0.028 |
| MAGEC2 (UniProt Q9UBF1) | -0.017 | -0.146 | 0.028 | -0.062 | 0.038 | -0.048 | -0.007 | 0.011 | -0.063 | 0 | 0.092 | -0.068 | -0.034 | -0.013 | 0.015 | -0.056 | -0.021 | -0.082 | 0.079 | 0.003 |
| MFSD5 isoform 2 (UniProt Q6N075) | 0.052 | 0.111 | -0.124 | 0.427 (active) | -0.012 | 0.028 | -0.092 | -0.032 | -0.056 | 0.14 | 0.058 | 0.122 | 0.029 | -0.093 | 0.069 | 0.039 | 0.058 | -0.065 | -0.022 | 0.012 |
| LIAS (UniProt O43766) | 0.051 | 0.055 | -0.021 | -0.011 | 0.027 | -0.044 | -0.043 | 0.003 | -0.052 | 0.057 | 0.049 | 0.271 (active) | 0.065 | -0.056 | 0.029 | 0.018 | 0.017 | -0.027 | 0 | 0.022 |
| LPCAT3 (UniProt Q6P1A2) | 0.146 | -0.026 | -0.008 | -0.005 | 0.062 | -0.063 | 0.087 | -0.042 | -0.093 | -0.202 | -0.048 | -0.14 | -0.002 | 0 | 0.093 | 0 | -0.074 | 0.138 | -0.026 | -0.021 |
| KCT2 (UniProt Q8NC54) | -0.312 | -0.076 | -0.006 | -0.063 | 0.089 | -0.03 | 0.064 | 0.009 | -0.051 | -0.037 | 0.027 | 0.042 | -0.095 | -0.003 | 0.096 | -0.088 | -0.008 | 0.031 | 0.063 | -0.036 |
| MAPK9 (UniProt P45984) | -0.055 | -0.087 | 0.006 | -0.005 | -0.004 | 0.03 | 0 | 0.04 | -0.038 | -0.071 | -0.118 | 0.046 | 0.002 | -0.013 | 0.328 (active) | 0.003 | -0.02 | 0 | 0.018 | 0.029 |
